Data taken from PubChem BioAssay AID1159580 (chemical genetic matrix, 2015).
The whole screen tested about 5,500 compounds, of which about 2,000 (36%) were called active. About 18% were inconclusive and are not listed. Cut-off read from the data, not from the text of the source: active = normalized growth mostly below about 0.91 (no sharp cut-off); inconclusive = no clear call, values can overlap the other calls; inactive = mostly above about 0.92. The list shows a part of the results.

Assay: chemical genetic growth profiling, strain panel (AID 1159580);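 note: tested at 20 µM; growth read once vehicle control cultures reached saturation at 30 °C; 1 = growth at the plate median or of vehicle wells; lower values mean less growth of the strain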
Conditions: S. cerevisiae deletion strains, growth OD

Measured: normalized growth

O=C(O)C1=CCNCC1
inactive: locus YAL013W, strain DEP1, stronger effect = lower value 0.953 | locus YAL021C, strain ccr4, stronger effect = lower value 0.979 | locus YAL026C, strain drs2, stronger effect = lower value 1.02 | locus YAL030W, strain snc1, stronger effect = lower value 1.02 | locus YBL061C, strain skt5, stronger effect = lower value 1.01 | locus YBR009C, strain hhf1, stronger effect = lower value 1.03 | locus YBR023C, strain chs3, stronger effect = lower value 1.01 | locus YBR171W, strain sec66, stronger effect = lower value 1.01 | locus YBR231C, strain swc5, stronger effect = lower value 1.05 | locus YBR279W, strain paf1, stronger effect = lower value 1.01 | locus YCL011C, strain gbp2, stronger effect = lower value 1.01 | locus YCL016C, strain dcc1, stronger effect = lower value 1.02 | locus YCL061C, strain MRC1 (second series), stronger effect = lower value 0.984 | locus YCL061C, strain MRC1, stronger effect = lower value 1.02 | locus YCL069W, strain vba3, stronger effect = lower value 1.01 | locus YCR088W, strain abp1, stronger effect = lower value 1.02 | locus YDL005C, strain med2, stronger effect = lower value 1.01 | locus YDL040C, strain nat1, stronger effect = lower value 1 | locus YDR001C, strain nth1, stronger effect = lower value 1.01 | locus YDR069C, strain doa4, stronger effect = lower value 1.03 | locus YDR137W, strain rgp1, stronger effect = lower value 0.985 | locus YDR150W, strain NUM1, stronger effect = lower value 0.991 | locus YDR159W, strain sac3, stronger effect = lower value 1.02 | locus YDR195W, strain ref2 0.996 | locus YDR297W, strain sur2, stronger effect = lower value 1.01 | locus YDR334W, strain swr1, stronger effect = lower value 1.02 | locus YDR335W, strain msn5, stronger effect = lower value 1.02 | locus YDR363W, strain ESC2, stronger effect = lower value 0.979 | locus YDR392W, strain spt3, stronger effect = lower value 0.98 | locus YEL003W, strain gim4, stronger effect = lower value 1.02 | locus YEL037C, strain rad23, stronger effect = lower value 1.01 | locus YEL061C, strain CIN8 (second series), stronger effect = lower value 1.01 | locus YER002W, strain NOP16, stronger effect = lower value 0.993 | locus YER015W, strain faa2, stronger effect = lower value 1.02 | locus YER016W, strain bim1, stronger effect = lower value 1.02 | locus YER111C, strain swi4, stronger effect = lower value 1.01 | locus YER155C, strain BEM2 (second series), stronger effect = lower value 1.05 | locus YFR010W, strain ubp6, stronger effect = lower value 1.02 | locus YGL167C, strain pmr1, stronger effect = lower value 1.02 | locus YGL173C, strain kem1, stronger effect = lower value 1.01 | locus YGL227W, strain vid30, stronger effect = lower value 1.01 | locus YGL240W, strain doc1, stronger effect = lower value 1.03 | locus YGL253W, strain hxk2, stronger effect = lower value 1.01 | locus YHR013C, strain ard1, stronger effect = lower value 1.02 | locus YHR027C, strain rpn1, stronger effect = lower value 1.02 | locus YHR030C, strain SLT2, stronger effect = lower value 1.04 | locus YHR079C, strain IRE1, stronger effect = lower value 1.05 | locus YHR142W, strain chs7, stronger effect = lower value 0.988 | locus YJL092W, strain hpr5, stronger effect = lower value 1.01 | locus YJL095W, strain BCK1 (second series), stronger effect = lower value 1.02 | locus YJL095W, strain BCK1, stronger effect = lower value 1.03 | locus YJL115W, strain asf1, stronger effect = lower value 1.02 | locus YJL129C, strain trk1, stronger effect = lower value 1.01 | locus YJL154C, strain vps35, stronger effect = lower value 1.01 | locus YJL164C, strain tpk1, stronger effect = lower value 1.01 | locus YJL166W, strain qcr8, stronger effect = lower value 1.01 | locus YJL187C, strain SWE1, stronger effect = lower value 1.01 | locus YJR066W, strain TOR1, stronger effect = lower value 0.961 | locus YJR075W, strain HOC1, stronger effect = lower value 0.978 | locus YKL160W, strain elf1, stronger effect = lower value 0.99 | locus YKR026C, strain gcn3, stronger effect = lower value 1.02 | locus YKR091W, strain srl3, stronger effect = lower value 1.01 | locus YLL001W, strain dnm1, stronger effect = lower value 1.01 | locus YLL026W, stronger effect = lower value 1.01 | locus YLL041C, strain sdh2, stronger effect = lower value 1.01 | locus YLR027C, strain aat2, stronger effect = lower value 1.01 | locus YLR113W, strain HOG1, stronger effect = lower value 1.06 | locus YLR221C, strain rsa3, stronger effect = lower value 1.02 | locus YLR258W, strain gsy2, stronger effect = lower value 1.04 | locus YLR262C, strain YPT6 (second series), stronger effect = lower value 1.01 | locus YLR320W, strain mms22, stronger effect = lower value 1.03 | locus YLR342W, strain FKS1, stronger effect = lower value 1.03 | locus YLR357W, strain rsc2, stronger effect = lower value 1.03 | locus YLR370C, strain arc18, stronger effect = lower value 1.02 | locus YLR384C, strain iki3, stronger effect = lower value 1.01 | locus YML120C, strain ndi1, stronger effect = lower value 1.01 | locus YMR058W, strain fet3, stronger effect = lower value 1.02 | locus YMR125W, strain sto1, stronger effect = lower value 1.02 | locus YMR129W, stronger effect = lower value 1.01 | locus YMR205C, strain PFK2, stronger effect = lower value 1.03 | locus YMR231W, strain pep5, stronger effect = lower value 1.01 | locus YNL071W, strain lat1, stronger effect = lower value 1.02 | locus YNL128W, strain TEP1, stronger effect = lower value 0.982 | locus YNL153C, strain GIM3, stronger effect = lower value 0.965 | locus YNL175C, strain NOP13, stronger effect = lower value 0.994 | locus YNL183C, strain NPR1, stronger effect = lower value 0.958 | locus YNL209W, strain ssb2, stronger effect = lower value 1.01 | locus YNL224C, strain SQS1, stronger effect = lower value 0.982 | locus YNL248C, strain rpa49, stronger effect = lower value 0.98 | locus YNL322C, strain KRE1 (second series), stronger effect = lower value 1.01 | locus YNL322C, strain KRE1, stronger effect = lower value 0.991 | locus YNR049C, strain mso1, stronger effect = lower value 1.02 | locus YOR001W, strain rrp6, stronger effect = lower value 1 | locus YOR070C, strain gyp1, stronger effect = lower value 1.02 | locus YOR080W, strain dia2, stronger effect = lower value 1.03 | locus YOR083W, strain WHI5, stronger effect = lower value 0.982 | locus YOR106W, strain vam3, stronger effect = lower value 0.986 | locus YOR231W, strain MKK1, stronger effect = lower value 1.04 | locus YOR265W, strain rbl2, stronger effect = lower value 1.01 | locus YOR270C, strain vph1, stronger effect = lower value 1.02 | locus YOR290C, strain snf2, stronger effect = lower value 1.01 | locus YPL051W, strain arl3, stronger effect = lower value 1.01 | locus YPL055C, strain LGE1, stronger effect = lower value 0.974 | locus YPL078C, strain atp4, stronger effect = lower value 0.991 | locus YPL106C, strain sse1, stronger effect = lower value 1.02 | locus YPL240C, strain hsp82, stronger effect = lower value 1 | locus YPL256C, strain CLN2, stronger effect = lower value 1.05
